Screens from PubChem.
SMN2 splice up = qHTS Assay for Enhancers of SMN2 Splice Variant Expression; Potency, µM (series often up to 46.1 µM), for the others: at the highest dose activity change, positive = activation, usual class: activators; 2.8% of 210,000 active; HEK293 SMN2-luciferase splicing reporter, luminescence, 30-36 h; further: % of control where 0% means no effect; nearly all actives have a fitted effect of over 55% in size
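HEK293 cells carry an SMN2 […]–luciferase reporter in which exon 7 inclusion puts luciferase in frame. Cells were plated 10-12 h before compound addition, then incubated 30-36 h at 37C. ONE-Glo luminescence was read; sodium butyrate at 4.5 mM final served as control.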
NPC1 prom act = qHTS Assay for NPC1 Promoter Activators; Huh7 NPC1 promoter luciferase reporter, 24 h; Potency, µM (series often up to 9.22 µM), for the others: at the top dose activation, usual class: activators; 2.4% of 320,000 active; further: % of control where 0% means no effect; nearly all actives have a fitted effect of over 60% in size
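Stably transfected Huh7 (NPC1 promoter→luciferase), 1500 cells/well in Opti-MEM + 10% FBS, 2 h settle, then compound 24 h at 37 °C. Luminescence after 10 min with Amplite reagent.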
Rab9 promoter act = qHTS Assay for Rab9 Promoter Activators. Huh7 Rab9 promoter-luciferase reporter, luminescence, 24 h. Potency, µM (highest dose often 9.22 µM), without a hit: at the top dose activation, negative = inhibition, most hits filed as activators. 2.8% of 320,000 active. AID 485297, 2010; further: % of control where 0% means no effect; nearly all actives have a fitted effect of over 60% in size
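Promoter activation is measured as luciferase luminescence in Huh7 cells stably transfected with a Rab9 promoter–luciferase construct, following 24 h compound exposure at 37 °C and 10 min reagent incubation at ambient temperature.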
ELG1 genotoxic = qHTS screen for small molecules that induce genotoxicity in human embryonic kidney (HEK293T) cells expressing luciferase-tagged ELG1; HEK293T ELG1-luciferase reporter, luminescence, 16 h; Potency, µM (doses to about 46 µM), inactives show at the top dose activity change, positive = activation, actives largely listed as activators; 1.3% of 330,000 active; further: % of control where 0% means no effect; nearly all actives have a fitted effect of over 60% in size
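DMSO vehicle served as control against compound-treated ELG1-luciferase HEK293T cells; exposure lasted 16 hr at 37 °C and 5% CO2, followed by ONE-Glo luminescence detection after 30 min.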
ELG1 repair inh = qHTS screen for small molecules that inhibit ELG1-dependent DNA repair in human embryonic kidney (HEK293T) cells expressing luciferase-tagged ELG1; AID 504467, 2011; 2.3% of 330,000 active; Potency, µM (doses to about 46.1 µM), for inactives: top-dose activity change, negative = inhibition, most hits filed as inhibitors; HEK293T ELG1-luciferase reporter, luminescence, 16 h; DNA damage induced by 5-fluorouridine; further: on the % scale 0 is the no-effect control and ±100 the full control effect; nearly all actives have a fitted effect of over 55% in size
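Cells (2,000 per well) received 5-fluorouridine plus test compound or DMSO and were incubated 16 hr at 37 °C, 5% CO2. Luciferase activity was read by luminescence 30 min after ONE-Glo addition; signal suppression marked inhibition of damage-induced ELG1 function.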
FLuc counter = qHTS profiling assay for firefly luciferase inhibitor/activator using purifed enzyme and Km concentrations of substrates (counterscreen for miR-21 project) | purified FLuc, Km substrates, luminescence inhibition | 6.9% of 360,000 active | Potency, µM (highest dose often 57.5 µM), without a hit: top-dose activity change, negative = inhibition, actives largely listed as inhibitors | Luciferin 4-monooxygenase (Photinus pyralis), P08659;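 further: plate controls were vehicle for no effect and reference inhibitor for full effect; nearly all actives have a fitted effect of over 55% in size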
Target sequence (P08659 whole entry, looked up): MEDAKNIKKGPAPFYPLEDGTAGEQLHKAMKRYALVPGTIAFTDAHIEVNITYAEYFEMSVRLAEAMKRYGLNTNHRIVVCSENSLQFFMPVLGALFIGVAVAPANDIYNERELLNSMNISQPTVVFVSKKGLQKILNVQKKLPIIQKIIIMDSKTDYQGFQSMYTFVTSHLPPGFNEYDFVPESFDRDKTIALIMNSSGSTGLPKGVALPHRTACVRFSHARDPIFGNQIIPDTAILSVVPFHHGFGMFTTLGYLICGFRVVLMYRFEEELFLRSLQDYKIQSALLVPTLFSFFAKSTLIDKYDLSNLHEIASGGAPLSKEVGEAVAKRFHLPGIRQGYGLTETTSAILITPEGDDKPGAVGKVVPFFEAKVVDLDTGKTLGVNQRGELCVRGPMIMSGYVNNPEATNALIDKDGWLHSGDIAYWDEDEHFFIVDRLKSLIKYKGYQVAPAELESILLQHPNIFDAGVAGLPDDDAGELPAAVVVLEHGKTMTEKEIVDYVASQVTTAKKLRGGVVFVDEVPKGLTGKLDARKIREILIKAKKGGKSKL
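Purified P. pyralis luciferase (10nM final) with 10uM D-luciferin and 10uM ATP (Km levels) in 50mM Tris acetate pH 7.5, 10mM Mg acetate, 0.01% Tween-20, 0.05% BSA; qHTS 6-point titration, ~60 µM downward; luminescence read.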
* hit, by the source's call; ? = inconclusive; · = no result shown. Most compounds without a hit are left out; they make up all but 9.2% or so of the library. The call rests on the fitted dose curve; in most records, active means well fitted curve in the direction sought with a large enough effect; inconclusive means small, poorly fitted or top-dose-only effect, or another doubt; inactive means no such curve, though single readings can be large; an effect the other way counts as inactive or inconclusive. Potency means the concentration at half of the fitted maximal effect.

SMILES	SMN2 splice up	NPC1 prom act	Rab9 promoter act	ELG1 genotoxic	ELG1 repair inh	FLuc counter
CC(C#Cc1ccc2c(c1)COc1c3ccccc3nn1-2)OC(C)(C)C (centres undefined)	·	?	?	12%	?	11µM*
COc1ccccc1NC(=O)c1c(C)cc(C)nc1SCC(=O)c1ccc(Cl)cc1	·	·	·	·	·	-8%
O=C(OCC(=O)N1CCCc2ccccc21)c1cccnc1Cl	·	0%	-2%	6%	16%	-6%
Nc1nc(-c2ccc(C(=O)O)cc2)cs1	5%	-8%	-4%	2%	9%	-9%
CCOC(=O)C1(CCCc2ccccc2)CCN(C(=O)c2cnc(C)cn2)CC1	·	0%	-16%	-7%	16µM*	-3%
COc1ccc(CCNC(=O)Cc2c(C)c3c(cc(C)c4c(C)coc43)oc2=O)cc1	10%	·	·	·	·	-1%
CCN(CC)c1ccc(NC(=O)Nc2cccc3ccccc23)cc1	·	?	18%	16%	?	2.1µM*
CCOc1ccccc1NC(=O)c1ccc2ccccc2c1	·	?	?	0%	21%	21µM*
CC(C)c1nn2c(=O)cc(COC(=O)c3ccc(NC(=O)c4ccccc4Cl)cc3)nc2s1	·	·	·	·	·	-2%
CCn1c(=O)cc(SCC(=O)N2CCN(C3CCCCC3)CC2)c2ccccc21	10µM*	-7%	-11%	15%	?	3%
CC(=O)Nc1ccc(-n2nnnc2SCC(=O)NCc2cccs2)cc1	·	-3%	-9%	9%	9%	1%
Cc1nn(-c2ccccc2)c(Cl)c1/C=N/Nc1ccc(Cl)c(C(=O)O)c1	0.45µM*	0.089µM*	0.079µM*	0.18µM*	?	0.6µM*
CC(=O)Nc1ccc(NC(=O)c2ccc(CSc3ccccc3)o2)cc1	-48%	-2%	-3%	-5%	?	-5%
CC(C)(C)C(=O)Nc1ccc(-c2nc3ccc(NC(=O)C(C)(C)C)cc3[nH]2)cc1	?	·	·	·	·	1.9µM*
CC(=O)Nc1ccc(NCc2cccs2)cc1	·	12%	20%	6%	-15%	-12%
C/C(=N\N=C\c1ccc(N(C)C)cc1)c1cccc([N+](=O)[O-])c1	14µM*	3.5µM*	2.8µM*	?	?	2.1µM*
Cc1ccc(/C=C/c2nc3ccccc3[nH]2)cc1	·	·	·	·	·	0.076µM*
CCOc1cc(C(=O)CCC(=O)OCC(=O)Nc2ccc(C)c(S(=O)(=O)N(C)C)c2)ccc1O	-7%	5%	0%	14%	?	19µM*
COc1ccc(Nc2nc3c(S(=O)(=O)c4ccccc4)nnn3c3ccc(Cl)cc23)c(OC)c1	12%	·	·	·	·	1%
COCCN(C(=O)c1ccccc1F)c1nc(-c2ccc(OC)cc2)cs1	·	?	22%	10%	14%	?
COc1cc(CCC(=O)N2CCN(c3cccc(C)c3C)CC2)cc(OC)c1OC	·	-4%	2%	-8%	18µM*	-1%
CN(C(=O)CSc1nc(N)cc(N)n1)C1CCS(=O)(=O)C1 (centres undefined)	·	1%	-3%	5%	-2%	2%
Cc1ccc(C(=O)O)cc1S(=O)(=O)N1CCC(C(=O)O)CC1	11µM*	0%	0%	-1%	-2%	1%
CC1=NN(C(N)=S)C(=O)C1N=Nc1ccccc1C (centres undefined)	?	13%	4%	1%	?	21µM*
COc1ccccc1NC(=O)CSc1nc2c(oc3ccccc32)c(=O)n1Cc1ccco1	-12%	·	·	·	·	7%
SMILES	SMN2 splice up	NPC1 prom act	Rab9 promoter act	ELG1 genotoxic	ELG1 repair inh	FLuc counter
O=C(N/N=C/c1ccccc1O)c1ccncc1	·	-32%	-36%	-9%	-14%	?
CCOc1ccc(NC(=S)NC(=O)c2c(Cl)cnn2CC)c([N+](=O)[O-])c1	0%	-4%	-5%	2%	1%	1%
Cc1ccccc1OCC(=O)NC(=S)Nc1cccc2cc(O)ccc12	·	2%	5%	0%	12%	3%
O=C(NCc1ccco1)c1ccc(Cn2c(SCc3ccccc3F)nc3cccnc32)cc1	·	·	·	·	·	8.5µM*
O=C(/C=C/c1ccccc1)N1CCC(c2ccccc2)C1 (centres undefined)	11µM*	3.2µM*	1.6µM*	6.5µM*	?	4.8µM*
COc1ccc(CSc2nc3ccccc3[nH]2)cc1	?	0.4µM*	0.5µM*	?	?	1.5µM*
Cc1nnc(SCc2cccc([N+](=O)[O-])c2)o1	-13%	0%	1%	0%	-4%	-1%
O=C(NCc1ccc(Cl)cc1)c1n[nH]c([N+](=O)[O-])c1Cl	20%	13%	-10%	?	?	21µM*
O=S(=O)(Nc1cnc2ccccc2c1)N1CCCCCC1	-18%	·	·	·	·	-12%
COc1cc(C(=O)Nc2ccc3nc4n(c(=O)c3c2)CCCC4)ccc1Br	·	-2%	-1%	-3%	-5%	0%
O=C(Nc1ccon1)c1cnc2sccn2c1=O	·	21%	12%	1%	?	-20%
N#Cc1cccc(N=c2ssnc2Cl)c1	-18%	1%	-4%	0%	?	19µM*
N#C/C(=C\c1ccccc1)C(=O)OCC(=O)N1CCCC1	-1%	-3%	-7%	1%	-4%	0%
O=C(COc1ccc(Cl)cc1Cl)NNC(=O)c1cccnc1	·	5%	9%	15%	16%	5.4µM*
Cc1cc(O)c(-c2cc(C(=O)NCc3ccc4c(c3)OCO4)[nH]n2)cc1C	-1%	0%	1%	1%	-30%	0%
CC(C)(C)c1nc(SCC(=O)Nc2nc3c(s2)CCCC3)c2ccccc2n1	3.2µM*	-3%	17%	-6%	3%	2%
Cn1ncc(C#N)c1NC(=O)c1cc(-c2ccccc2Cl)on1	6%	15%	8%	3%	?	27µM*
CC1CN(C(=O)CSc2nnc(NC(=O)NC(C)(C)C)s2)CC(C)O1 (centres undefined)	·	-1%	-4%	4%	15%	24µM*
CCN(Cc1nc(-c2cccc(Cl)c2)no1)CC1CCCO1 (centres undefined)	·	6%	20%	6%	?	?
O=C(Nc1scc(-c2ccccc2)c1C(=O)O)c1ccco1	?	17%	29%	?	?	11µM*
O=C(COC(=O)/C=C/c1ccccc1)NCCC1=CCCCC1	-7%	-2%	0%	5%	8%	5%
COc1ccc2nc(C)cc(SCC(=O)NNC(=O)COc3ccccc3)c2c1	-7%	0%	-3%	-4%	-27%	-3%
